ChEMBL document CHEMBL1961873, “Compounds: GSK PKIS; Assays: Nanosyn kinase panel” (2012)

What was measured:
[1] = molecular target: Rho-associated protein kinase 1 (Homo sapiens) (UniProt Q13464); conditions: at 1 µM;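 further: reported values are mean percent inhibition of ROCK1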
[2] = molecular target: Rho-associated protein kinase 2 (Homo sapiens) (UniProt O75116); conditions: at 0.1 µM
[3] = molecular target: Rho-associated protein kinase 2 (Homo sapiens) (UniProt O75116); conditions: at 1 µM
[4] = molecular target: Ribosomal protein S6 kinase alpha-1 (Homo sapiens) (UniProt Q15418); conditions: at 0.1 µM
[5] = molecular target: Ribosomal protein S6 kinase alpha-1 (Homo sapiens) (UniProt Q15418); conditions: at 1 µM
[6] = molecular target: Ribosomal protein S6 kinase alpha-3 (Homo sapiens) (UniProt P51812); conditions: at 0.1 µM
[7] = molecular target: Ribosomal protein S6 kinase alpha-3 (Homo sapiens) (UniProt P51812); conditions: at 1 µM
[8] = molecular target: Ribosomal protein S6 kinase alpha-2 (Homo sapiens) (UniProt Q15349); conditions: at 0.1 µM
[9] = molecular target: Ribosomal protein S6 kinase alpha-2 (Homo sapiens) (UniProt Q15349); conditions: at 1 µM
[10] = molecular target: Ribosomal protein S6 kinase alpha-6 (Homo sapiens) (UniProt Q9UK32); conditions: at 0.1 µM;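 further: reported value is the mean inhibition of RSK4, from the GSK PKIS kinase inhibitor screen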

Chain of Rho-associated protein kinase 2 (Homo sapiens) (O75116 whole entry, looked up): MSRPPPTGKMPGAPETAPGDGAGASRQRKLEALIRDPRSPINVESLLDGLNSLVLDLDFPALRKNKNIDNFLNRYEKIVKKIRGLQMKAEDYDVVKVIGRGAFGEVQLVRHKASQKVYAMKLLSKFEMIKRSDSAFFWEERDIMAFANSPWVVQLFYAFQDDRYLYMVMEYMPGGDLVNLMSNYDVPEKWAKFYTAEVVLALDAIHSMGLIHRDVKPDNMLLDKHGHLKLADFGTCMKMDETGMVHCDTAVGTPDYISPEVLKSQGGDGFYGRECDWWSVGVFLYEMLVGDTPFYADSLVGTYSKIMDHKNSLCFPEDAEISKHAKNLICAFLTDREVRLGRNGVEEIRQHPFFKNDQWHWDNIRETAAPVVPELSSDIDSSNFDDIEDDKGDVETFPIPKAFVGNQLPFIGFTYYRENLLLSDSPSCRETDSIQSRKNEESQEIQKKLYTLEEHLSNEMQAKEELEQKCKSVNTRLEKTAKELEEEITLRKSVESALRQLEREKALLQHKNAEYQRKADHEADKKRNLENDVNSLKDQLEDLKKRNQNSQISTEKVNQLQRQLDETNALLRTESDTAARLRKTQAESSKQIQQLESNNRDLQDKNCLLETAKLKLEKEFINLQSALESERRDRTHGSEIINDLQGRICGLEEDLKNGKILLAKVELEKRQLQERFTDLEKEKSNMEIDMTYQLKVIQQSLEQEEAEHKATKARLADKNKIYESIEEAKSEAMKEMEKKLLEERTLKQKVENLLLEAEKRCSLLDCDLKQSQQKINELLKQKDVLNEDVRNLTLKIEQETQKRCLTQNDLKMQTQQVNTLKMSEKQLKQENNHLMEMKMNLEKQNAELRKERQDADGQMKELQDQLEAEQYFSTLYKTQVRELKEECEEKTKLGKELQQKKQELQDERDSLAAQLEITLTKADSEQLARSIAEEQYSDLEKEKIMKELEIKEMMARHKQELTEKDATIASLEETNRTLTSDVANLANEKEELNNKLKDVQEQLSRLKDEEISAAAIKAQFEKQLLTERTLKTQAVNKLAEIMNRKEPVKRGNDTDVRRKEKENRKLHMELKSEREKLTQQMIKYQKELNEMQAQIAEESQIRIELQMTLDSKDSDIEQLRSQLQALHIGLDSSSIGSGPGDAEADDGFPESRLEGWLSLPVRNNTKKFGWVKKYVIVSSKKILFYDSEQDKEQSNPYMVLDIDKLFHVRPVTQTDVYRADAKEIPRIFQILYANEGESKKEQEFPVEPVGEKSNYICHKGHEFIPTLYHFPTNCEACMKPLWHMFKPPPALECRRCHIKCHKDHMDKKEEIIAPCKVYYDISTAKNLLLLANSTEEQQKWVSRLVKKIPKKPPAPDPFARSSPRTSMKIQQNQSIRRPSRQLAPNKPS
Chain of Ribosomal protein S6 kinase alpha-2 (Homo sapiens) (Q15349 whole entry): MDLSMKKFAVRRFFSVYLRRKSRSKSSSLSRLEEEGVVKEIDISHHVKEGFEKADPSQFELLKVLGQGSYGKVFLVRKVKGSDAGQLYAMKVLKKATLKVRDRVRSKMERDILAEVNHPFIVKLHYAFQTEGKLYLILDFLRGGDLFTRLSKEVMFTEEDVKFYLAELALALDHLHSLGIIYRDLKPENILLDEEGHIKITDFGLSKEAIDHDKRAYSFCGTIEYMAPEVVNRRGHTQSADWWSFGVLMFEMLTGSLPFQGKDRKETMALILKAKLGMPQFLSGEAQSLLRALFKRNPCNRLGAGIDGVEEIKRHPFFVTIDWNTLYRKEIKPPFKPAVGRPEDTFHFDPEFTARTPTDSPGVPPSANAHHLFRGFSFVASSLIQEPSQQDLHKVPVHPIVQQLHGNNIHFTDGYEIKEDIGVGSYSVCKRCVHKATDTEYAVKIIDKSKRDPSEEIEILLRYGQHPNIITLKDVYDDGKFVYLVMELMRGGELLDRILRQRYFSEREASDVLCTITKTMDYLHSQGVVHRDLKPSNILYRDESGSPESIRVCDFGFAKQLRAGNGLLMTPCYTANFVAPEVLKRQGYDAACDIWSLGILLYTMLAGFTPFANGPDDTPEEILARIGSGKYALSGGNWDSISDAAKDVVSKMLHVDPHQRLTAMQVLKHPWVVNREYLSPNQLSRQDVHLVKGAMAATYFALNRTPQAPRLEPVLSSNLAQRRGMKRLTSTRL
Chain of Ribosomal protein S6 kinase alpha-3 (Homo sapiens) (P51812 whole entry): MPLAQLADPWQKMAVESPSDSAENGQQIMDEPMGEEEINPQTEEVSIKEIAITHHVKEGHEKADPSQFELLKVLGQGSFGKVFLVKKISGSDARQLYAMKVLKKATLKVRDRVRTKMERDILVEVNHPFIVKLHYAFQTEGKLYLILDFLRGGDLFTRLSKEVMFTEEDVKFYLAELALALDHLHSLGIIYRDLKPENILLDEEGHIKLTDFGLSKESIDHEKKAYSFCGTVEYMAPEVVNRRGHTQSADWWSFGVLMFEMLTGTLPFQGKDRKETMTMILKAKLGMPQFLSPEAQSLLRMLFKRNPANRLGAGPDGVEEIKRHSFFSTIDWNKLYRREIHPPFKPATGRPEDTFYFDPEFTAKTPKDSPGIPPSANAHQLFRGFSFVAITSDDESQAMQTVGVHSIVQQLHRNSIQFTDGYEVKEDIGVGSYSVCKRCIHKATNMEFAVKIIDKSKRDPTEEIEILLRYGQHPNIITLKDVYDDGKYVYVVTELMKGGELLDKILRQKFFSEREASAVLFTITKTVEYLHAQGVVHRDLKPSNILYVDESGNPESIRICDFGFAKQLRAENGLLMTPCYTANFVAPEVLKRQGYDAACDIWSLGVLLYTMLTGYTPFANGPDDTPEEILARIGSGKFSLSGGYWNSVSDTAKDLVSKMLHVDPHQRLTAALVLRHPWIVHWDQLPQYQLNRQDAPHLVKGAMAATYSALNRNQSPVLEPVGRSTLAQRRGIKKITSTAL
Chain of Ribosomal protein S6 kinase alpha-1 (Homo sapiens) (Q15418 whole entry): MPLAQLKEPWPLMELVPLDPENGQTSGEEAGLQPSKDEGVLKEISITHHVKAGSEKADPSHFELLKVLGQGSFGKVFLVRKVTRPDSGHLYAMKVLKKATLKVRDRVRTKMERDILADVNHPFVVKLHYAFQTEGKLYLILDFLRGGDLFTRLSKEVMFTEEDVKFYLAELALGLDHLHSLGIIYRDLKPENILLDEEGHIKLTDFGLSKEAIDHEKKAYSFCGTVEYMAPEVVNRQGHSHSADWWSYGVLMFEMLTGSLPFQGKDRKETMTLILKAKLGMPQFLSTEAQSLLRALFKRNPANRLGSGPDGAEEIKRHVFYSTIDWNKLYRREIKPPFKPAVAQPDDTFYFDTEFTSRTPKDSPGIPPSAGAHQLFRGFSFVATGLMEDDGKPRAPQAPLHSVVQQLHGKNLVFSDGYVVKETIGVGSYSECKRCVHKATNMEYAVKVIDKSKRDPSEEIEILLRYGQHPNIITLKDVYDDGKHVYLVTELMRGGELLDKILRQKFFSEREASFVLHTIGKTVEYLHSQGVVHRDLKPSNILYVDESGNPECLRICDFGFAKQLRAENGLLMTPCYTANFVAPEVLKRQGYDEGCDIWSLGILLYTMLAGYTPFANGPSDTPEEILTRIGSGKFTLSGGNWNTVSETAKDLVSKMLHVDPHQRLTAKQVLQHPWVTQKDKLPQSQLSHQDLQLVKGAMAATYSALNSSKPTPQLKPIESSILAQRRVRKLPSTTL
Chain of Rho-associated protein kinase 1 (Homo sapiens) (Q13464 2-1354 limits assumed): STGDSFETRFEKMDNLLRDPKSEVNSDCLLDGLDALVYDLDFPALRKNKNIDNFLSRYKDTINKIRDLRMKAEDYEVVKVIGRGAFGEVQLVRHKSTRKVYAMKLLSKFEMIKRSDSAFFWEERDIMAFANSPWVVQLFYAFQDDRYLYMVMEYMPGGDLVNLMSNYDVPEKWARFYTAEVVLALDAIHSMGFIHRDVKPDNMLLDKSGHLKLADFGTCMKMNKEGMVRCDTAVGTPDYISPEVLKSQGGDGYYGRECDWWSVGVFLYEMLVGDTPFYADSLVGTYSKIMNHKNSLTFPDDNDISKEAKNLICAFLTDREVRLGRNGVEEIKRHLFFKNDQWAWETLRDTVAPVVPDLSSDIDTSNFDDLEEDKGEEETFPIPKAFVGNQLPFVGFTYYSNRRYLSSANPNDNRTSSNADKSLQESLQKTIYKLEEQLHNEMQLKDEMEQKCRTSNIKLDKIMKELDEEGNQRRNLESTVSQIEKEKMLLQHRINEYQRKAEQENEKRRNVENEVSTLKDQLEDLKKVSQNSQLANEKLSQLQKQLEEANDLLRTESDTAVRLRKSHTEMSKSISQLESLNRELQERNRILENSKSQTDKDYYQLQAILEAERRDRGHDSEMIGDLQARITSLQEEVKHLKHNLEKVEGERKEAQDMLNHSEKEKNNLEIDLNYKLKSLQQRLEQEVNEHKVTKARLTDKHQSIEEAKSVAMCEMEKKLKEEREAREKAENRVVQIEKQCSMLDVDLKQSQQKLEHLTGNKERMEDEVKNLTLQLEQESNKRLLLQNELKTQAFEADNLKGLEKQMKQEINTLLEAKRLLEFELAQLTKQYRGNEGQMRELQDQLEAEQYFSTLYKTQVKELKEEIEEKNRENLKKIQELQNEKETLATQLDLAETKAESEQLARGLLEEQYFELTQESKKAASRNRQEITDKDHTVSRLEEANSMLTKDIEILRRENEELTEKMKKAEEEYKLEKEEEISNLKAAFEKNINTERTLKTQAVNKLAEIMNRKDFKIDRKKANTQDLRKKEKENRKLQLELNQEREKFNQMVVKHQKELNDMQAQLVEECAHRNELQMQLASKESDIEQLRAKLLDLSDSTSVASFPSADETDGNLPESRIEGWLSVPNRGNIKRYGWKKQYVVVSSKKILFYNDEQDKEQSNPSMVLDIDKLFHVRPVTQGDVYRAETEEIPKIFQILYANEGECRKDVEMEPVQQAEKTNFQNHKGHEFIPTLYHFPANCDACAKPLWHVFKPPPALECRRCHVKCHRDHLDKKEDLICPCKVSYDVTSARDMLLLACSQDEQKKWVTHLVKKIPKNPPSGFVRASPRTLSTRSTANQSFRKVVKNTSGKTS

| SMILES | inhibition [1] | inhibition [2] | inhibition [3] | inhibition [4] | inhibition [5] | inhibition [6] | inhibition [7] | inhibition [8] | inhibition [9] | inhibition [10] |
| --- | --- | --- | --- | --- | --- | --- | --- | --- | --- | --- |
| Fc1ccc(-c2cc(-c3c[nH]nc3-c3ccccn3)ccn2)cc1 | 1.54% | 2.91% | 7.8% | 1.71% | 5.2% | 0.81% | 3.36% | 1.61% | 2.64% | -0.68% |
| Nc1nc(-c2ccc(F)cc2)c(-c2ccc3ncccc3n2)s1 | 2.11% | 4.08% | 5.66% | 3.54% | 7.04% | 1.7% | 3.18% | 1.93% | 3.03% | 1.18% |
| CCn1cc(-c2ccnc3[nH]ccc23)c(-c2cccc(NC(=O)Nc3ccc(OCc4ccccc4)cc3)c2)n1 | -1.44% | 1.34% | 15.9% | -1.5% | 1.29% | 1.34% | 1.78% | -0.02% | 0.38% | -1.3% |
| CN(C)CCOc1ccc(-c2nc(-c3ccncc3)c(-c3ccc4c(c3)CC/C4=N\O)[nH]2)cc1 | 1.11% | 3.19% | 4.22% | 2.14% | 5.08% | 1.07% | 2% | 1.9% | 2.18% | 0.86% |
| c1cc(-c2cnn3nc(N4CCOCC4)ccc23)nc(NC2CC2)n1 | 5.25% | 2.62% | 10.7% | 2.23% | 8.38% | 0.87% | 6.33% | 1.86% | 5.06% | 0.29% |
| CCCN1CCC(c2ccc(Nc3nc(Nc4cc(F)ccc4C(N)=O)c4cc[nH]c4n3)c(OC)c2)CC1 | 64.6% | 19.9% | 69.8% | 37.4% | 69.7% | 26.5% | 66.8% | 12% | 53.5% | 23.4% |
| CC(=O)NCc1cccc(C#Cc2cncnc2Nc2ccc(OCc3cccc(F)c3)c(Cl)c2)c1 | 2.63% | 3.83% | 3.71% | 0.02% | 0.7% | 0.76% | 1.97% | 1.51% | 1.36% | 0.19% |
| [O-][S+]1CCN(Cc2ccc(-c3ccc4ncnc(Nc5ccc(OCc6cccc(F)c6)c(Cl)c5)c4c3)o2)CC1 | 4.37% | 2.9% | 5.33% | 2.31% | 3.99% | 0.59% | 0.78% | 3.09% | 3.37% | 1.65% |
| O=C(O[C@H]1CN[C@H](C#Cc2cc3ncnc(Nc4ccc(Cc5ccccc5)cc4)c3s2)C1)N1CCOCC1 | 1.88% | 1.88% | 2.51% | 1.51% | 1.3% | 1.48% | 1.79% | 2.02% | 3% | 1.78% |
| Cc1ccc2c(-c3ccnc(Nc4ccccc4)n3)c(-c3ccc(F)cc3)nn2n1 | 1.37% | 2.77% | 2.45% | 1.84% | 4.63% | 0.24% | 0.63% | 2.02% | 2.16% | 0.84% |
| O=S(=O)(CCNCc1ccc(-c2ccc3ncnc(Nc4ccc(OCc5cccc(F)c5)c(Cl)c4)c3c2)o1)c1ccccc1 | 3.67% | 3.77% | 5.56% | 2.26% | 4.3% | 0.92% | 0.8% | 1.16% | 2.98% | 0.95% |
| Nc1ncc(-c2cccc(S(N)(=O)=O)c2)c2scc(-c3ccc(F)c(Cl)c3)c12 | 1.47% | 2.98% | 2.92% | 2.93% | 6.15% | 2.5% | 2.98% | 3.17% | 2.68% | 2.34% |
| c1ccc(COc2ccc(Nc3ncnc4ccc(-c5ccco5)cc34)cc2)cc1 | -0.24% | 1.39% | 0.1% | -0.1% | 1.39% | 2.07% | 2.71% | 1.13% | 0.34% | 0.12% |
| CCn1c(-c2nonc2N)nc2cnc(Oc3cccc(NC(=O)c4ccc(N(C)C)cc4)c3)cc21 | 87.1% | 85.5% | 86% | 26.1% | 68.3% | 12.7% | 52.8% | 17.4% | 63.6% | 2.31% |
| COc1cccc(-n2ncc3c(N/N=C/c4ccc(F)cc4)ncnc32)c1 | 1.49% | 4.65% | 6.14% | 2.21% | 4.62% | 1.27% | 2.74% | 0.94% | 3.3% | 1.4% |
| COC(=O)Nc1nc2ccc(Oc3ccc(NC(=O)Nc4cccc(Cl)c4)cc3)cc2[nH]1 | 6.4% | 2.53% | 5.68% | -0.78% | 0.39% | 0.65% | 1.37% | 0.54% | 0.67% | -0.53% |
| Fc1ccc(-c2nn3ccccc3c2-c2ccncc2)cc1 | 4.95% | 5.66% | 3.03% | 1.48% | 4.42% | 1.87% | 3.24% | 0.67% | 1.19% | 1.1% |

| SMILES | inhibition [1] | inhibition [2] | inhibition [3] | inhibition [4] | inhibition [5] | inhibition [6] | inhibition [7] | inhibition [8] | inhibition [9] | inhibition [10] |
| --- | --- | --- | --- | --- | --- | --- | --- | --- | --- | --- |
| CCc1nn2ncccc2c1-c1ccnc(NC2CC2)n1 | 1.83% | 1.74% | 2.93% | 1.29% | 2.08% | 1.54% | 0.91% | 3.18% | 2.75% | 1.44% |
| Nc1nc(-c2cccc(Cl)c2)c(-c2ccc3ncccc3n2)s1 | 1.91% | 4.39% | 7.84% | 3.03% | 9.16% | 1.82% | 4.8% | 3.04% | 2.74% | 1.97% |
| CS(=O)(=O)CCNCc1ccc(-c2ccc3ncnc(Nc4ccc(OCc5ccccc5)c(C(F)(F)F)c4)c3c2)o1 | 2.14% | 2.7% | 2.3% | 0.89% | 1.86% | 1.54% | 1.72% | 2.31% | 2.74% | 0.89% |
| NS(=O)(=O)c1ccc(N/N=C2\C(=O)Nc3ccc4ncccc4c32)cc1 | 38.4% | 15.9% | 60.3% | 6.2% | 30.6% | 7.41% | 39.4% | 15.9% | 61.7% | 13% |
| COc1cc2ncn(-c3cc(OCc4ccccc4C(F)(F)F)c(C(=O)N(C)C)s3)c2cc1OC | 0.34% | -0.35% | 1.56% | -0.72% | 0.84% | -0.53% | 0.59% | -0.15% | 1.29% | -0.29% |
| Fc1ccc(-c2nn3ncccc3c2-c2ccnc(Nc3ccc4c(c3)OCCO4)n2)cc1 | 1.7% | 1.49% | 2.36% | 1.15% | 4.94% | 0.37% | 1.36% | 2.3% | 4.22% | 2.06% |
| CCOc1ccc2c(-c3ccnc(Nc4cccc(C(F)(F)F)c4)n3)cnn2n1 | -1% | 1.46% | -0.05% | -0.89% | 0.51% | 1.29% | 1.88% | 1.09% | 0.76% | -0.47% |
| Cc1ccc(O)cc1Nc1ccnc2cc(-c3ccccn3)ccc12 | 3.92% | 2.07% | 0.33% | 1.44% | 0.51% | 0.48% | -0.99% | 1.68% | 2.66% | 0.21% |
| CCNC(=O)O[C@H]1CN[C@H](C#Cc2cc3ncnc(Nc4ccc(OCc5cccc(F)c5)c(Cl)c4)c3s2)C1 | 1.95% | 2.86% | 0.32% | 1.32% | 0.05% | -0.04% | -1.01% | 1.63% | 0.86% | 1.4% |
| CC(=O)Nc1cccc(C#Cc2cncnc2Nc2ccc(OCc3cccc(F)c3)c(Cl)c2)c1 | 0.67% | 0.44% | 0.1% | 0.12% | -1.94% | 0.9% | -0.35% | 1.46% | 0.33% | 0.92% |
| COC(=O)c1sc(-n2cnc3cc(OC)c(OC)cc32)cc1OCc1ccccc1C(F)(F)F | 1.93% | 1.69% | 1.32% | 0.68% | 1.38% | 0.27% | 1.3% | 1.77% | 4.5% | 1.2% |
| COc1ccc2c(-c3ccnc(Nc4cccc(OC(F)(F)F)c4)n3)cnn2n1 | 2.92% | 3.74% | 8.15% | 2.26% | 3.67% | 1.3% | 1.1% | 1.43% | 2.43% | 1.53% |
| FC(F)(F)c1cccc(-c2nn3ncccc3c2-c2ccnc(Nc3ccc4c(c3)OCCO4)n2)c1 | 2.47% | 0% | 1.32% | 1.14% | 5.1% | -0.79% | -1.39% | 1.2% | 2.46% | 1.4% |
| Fc1cccc(COc2ccc(Nc3ncnc4sc(-c5ccco5)cc34)cc2Cl)c1 | 2.72% | 3.35% | 4.12% | 2.09% | 2.91% | 1.55% | 3.12% | 2.51% | 2.48% | 1.33% |
| COc1cccc(-c2c[nH]c3c(N/N=C/c4ccncc4)ncnc23)c1 | 7.68% | 3.52% | 11.7% | 2.76% | 7.19% | 1.21% | 7.47% | 2.28% | 11.7% | 1.63% |
| COc1ccc(-c2cc(-c3c[nH]nc3-c3ccccn3)ccn2)cc1 | 4.3% | 4.88% | 7.92% | 2.73% | 6.34% | 1.84% | 4.06% | 2.82% | 4.07% | 1.53% |
| CC(C)(CO)CNC(=O)c1ccc2c(c1)/C(=N/Nc1ccc(S(N)(=O)=O)cc1)C(=O)N2 | 5.01% | 0.95% | 10.3% | 0.63% | 3.49% | 0.73% | 4.41% | 0.48% | 6.29% | 1.62% |
